Experimental findings from PubChem BioAssay (NCI) are described below.

Compounds without any hit were thinned out: in the full panel of roughly 83,000, 20% have a hit.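 Activity criterion: percent growth below 10, measured after cells in 96-well plates were exposed to a single compound concentration for 48 hours.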 The source made the active and inactive calls.

The assay relates to T-47D breast. Kind of assay: NCI-60 one-dose screen, 48 h (100 = growth as untreated, 0 = no growth, -100 = all killed). The note with it: 10 µM unless noted. How it is done:
Growth inhibition of the T-47D human tumor cell line is measured as a screen for anti-cancer activity. Cells are grown in 96 well plates and exposed to the test compound for 48 hours. Compounds are tested at a single concentration, which is 10^-5 M for most compounds. The reported endpoint is percent growth (GI% or GIPRCNT), where numbers from 0 - 100% represent growth inhibition, and numbers from -100% - 0 represent cell death. For example, a value of 40 represents 60% growth inhibition. A value of 0 means no net growth occurred over the course of the experiment. A value of -40 indicates 40% of cells at the beginning of the experiment died by the end of the experiment. A value of -100 means all cells are dead at the end of the experiment.
NCI-60 Human Tumor Cell Lines Screen was performed using the standard one-dose NCI protocol, which is described in more detail at https://dtp.cancer.gov/discovery_development/nci-60/default.htm.
Compounds with GIPRCNT values below 10 were considered active. Activity score was based on GIPRCNT using the following formula: […]
Score is 0 for GIPRCNT values of 100 or above, 50 for GIPRCNT values of 0, and 100 for GIPRCNT values of -100.
On to `COc1c([C@@H](CC(C)C)OC(C)=O)ccc2c1C(=O)OCc1cc(C)cc(O)c1O2`, for which the growth was 17.4% (inactive).

Turning to `O=C1[C@H]2Cc3c([nH]c4ccccc34)[C@@H](c3ccc(Cl)cc3)N2C(=O)CN1C1CCN(Cc2c(Cl)cccc2Cl)CC1`, the growth is 84.8% (inactive).

As for `CC(C)(C)n1nnnc1C(Nc1nccs1)c1cc2cccc3ccc4cccc1c4c32` (stereo not given), the growth was 73.6% (inactive).

In the case of `Cn1cc(-c2nnc(N)nc2-c2cn(C)c3ccc(F)cc23)c2cc(F)ccc21`, the growth is 69.1% (inactive).

Turning to `O=C(CSc1nnc(-c2ccc(Cl)cc2)n1-c1ccccc1)Nc1ccc(F)cc1`, the growth was 80.4% (inactive).

With `COc1cc(/C=C/C(=O)c2ccc(NC(=O)CSc3nnc(-c4ccc5nc(-c6ccccc6)[nH]c5c4)o3)cc2)cc(OC)c1OC`, the growth was 89% (inactive).

Consider `CS(=O)(=O)c1ccc(-c2nn(-c3ccccc3)cc2/C=N/NC(=O)c2ccncc2)cc1`, for which the growth was 90.8% (inactive).

`Nc1ccc(-c2nnc(SCc3ccc(O)c4ncccc34)n2-c2ccccc2)cc1`: the growth is 15.2% (inactive).

Regarding `COc1ccc(C(=O)n2cc(C=O)c3ccccc32)cc1`, the growth is 106% (inactive).

For the molecule `O=S(=O)(NC1CC2CCC1C2)c1ccc2c(c1)C(=NO)c1cc(S(=O)(=O)NC3CC4CCC3C4)ccc1-2` (stereo not given), the growth is -0.508% (active).

With `CCN1C(=O)N(CC)C2SC(N/N=C/c3ccccc3F)=NC21` (stereo not given), the growth was 61.9% (inactive).

`Cc1ccc(C2CC(c3ccc(Nc4nc(NCCO)nc(Nc5ccc(Cl)cc5)n4)cc3)=Nc3c(N)nc(N)nc3N2)cc1` (stereo not given): the growth was 60.1% (inactive).

On to `CS(=O)(=O)c1nccc(-c2c(-c3ccc(F)c(OCc4ccc(F)cc4)c3)nc3sccn23)n1`, for which the growth was -18.7% (active).

Consider `O=C(NNc1nc2cc(F)ccc2n2cncc12)c1cnccn1`, for which the growth is 33.7% (inactive).

Take `COc1ccc(Cn2cc3c(c2-c2ccccc2)CCCc2cnoc2-3)cc1[N+](=O)[O-]`: the growth is 67.7% (inactive).

For the molecule `COc1ccc(-c2nn(-c3ccccc3)cc2/C=C/C(=O)c2ccc(NC(=O)CCCCCCC(=O)NO)cc2)cc1`, the growth was 103% (inactive).

As for `Cc1ccc(-c2cc(-c3cccc4ccccc34)n3c(n2)nc2ccccc23)cc1`, the growth was 54.1% (inactive).

Turning to `O=C(Nc1cc(F)cc2cccnc12)c1cnc(N2CCOCC2)cn1`, the growth was 23.9% (inactive).

For the molecule `O=C(Nc1ccc(F)cc1)c1cc(-c2ccc(F)cc2F)ccc1O`, the growth was -4.71% (active).

Regarding `CCOC(=O)c1c(NCC(=O)Nc2ccc(Br)cc2)sc2c1CCCC2`, the growth was 30.9% (inactive).

On to `Cc1[nH]nc2ccc(-c3nc4cnc(N5CCN(C)CC5)cn4c3Nc3ccc(F)cc3Br)cc12`, for which the growth is 38.9% (inactive).

With `COc1ccc(C2C(C#N)=C(N)Oc3c2sc2ccc(C)cc32)cc1` (stereo not given), the growth was 32.7% (inactive).

On to `C=C(C)[C@@H]1CC[C@]2(C(=O)NCCCN(CCC#N)CCC#N)CC[C@]3(C)[C@H](CC[C@@H]4[C@@]5(C)CCC(=O)C(C)(C)[C@@H]5CC[C@]43C)[C@@H]12`, for which the growth is 91.2% (inactive).

`CC(=O)Nc1nc2c(s1)C1=CC[C@H]3[C@@H]4CC[C@H](C(C)=O)[C@@]4(C)CC[C@@H]3[C@@]1(C)CC2`: the growth is 68% (inactive).

In the case of `C#CCOc1ccc(C(Nc2ccc(Cl)cc2)c2nnnn2C2CCCCC2)cc1` (stereo not given), the growth is 74.4% (inactive).

For the molecule `O=c1[nH]c(CCl)nc2c1cnn2-c1ccccc1`, the growth was 95.2% (inactive).

As for `CC1(COc2ccc3ncc(C#Cc4cncc(C(=O)Nc5cc(C(C)(C)C)on5)c4)n3n2)COC1`, the growth was 32.5% (inactive).

`COc1cc(C(=O)C[n+]2ccc3ccccc3c2)cc(OC)c1OC`: the growth was 96.3% (inactive).

For the molecule `Nc1n[nH]c2cccc(C#Cc3cccc(NC(=O)c4cccc(OC(F)(F)F)c4)c3)c12`, the growth was 33.6% (inactive).

For the molecule `COc1ccc(Cn2cc3c(c2-c2cc(OC)c(OC)c(OC)c2)CCCc2cnoc2-3)cc1`, the growth is 39.1% (inactive).

For `CC(=O)c1ccc(NC(=O)COc2ccc(C3SCC(=O)N3c3ccc(Br)cc3)cc2)cc1` (stereo not given), the growth is 88.7% (inactive).

Take `COc1cccc(/C=C/C(=O)c2ccc(NC(=O)COc3cccc4cccnc34)cc2)c1`: the growth is 82.9% (inactive).

For the molecule `COc1ccc(CN2C(=O)/C(=C/c3nc(CO)cs3)SC2=S)cc1`, the growth was 53% (inactive).

Consider `NS(=O)(=O)c1ccc(Nc2nc(N/N=C/c3ccc([N+](=O)[O-])cc3)nc(Nc3ccccc3)n2)cc1`, for which the growth is 14.1% (inactive).

As to `Oc1ccc(CSc2nnc(-c3ccc(Oc4ccccc4)cc3)o2)c2cccnc12`, the growth is 7.85% (active).

`C#C[C@]1(O)CC[C@H]2[C@@H]3CC=C4c5sc(-c6ccccn6)nc5CC[C@]4(C)[C@H]3CC[C@@]21C`: the growth was 85.3% (inactive).

As to `COc1cc([C@H]2OC[C@H]3[C@@H]2CO[C@@H]3c2ccc(O)c(OC)c2)ccc1O`, the growth was 97.2% (inactive).

For the molecule `COC[C@@]1(C)CC[C@]2(C)CC[C@]3(C)C(=CC[C@@H]4[C@@]5(C)CCCNC(C)(C)[C@@H]5CC[C@]43C)C2C1` (stereo not given in full), the growth was 70.5% (inactive).

Turning to `Oc1ccc(CSc2nnc(-c3ccc(Br)cc3)o2)c2cccnc12`, the growth was 28.5% (inactive).

As for `CN1CCN(Cc2ccc(NC(=O)c3cncc(C#Cc4cnc5ccc(O[C@H]6CCOC6)nn45)c3)cc2C(F)(F)F)CC1`, the growth was 16.2% (inactive).
